test: qHTS profiling of inhibitors of Plasmodium falciparum (HB3) proliferation (acoustic dispense); details: P. falciparum HB3 in erythrocytes, SYBR Green, 72 h; at 49.8 µM (top of the series) unless noted

Structure (SMILES) | activity (normalised, proliferation)
CN(Cc1cnc2nc(N)nc(N)c2n1)c1ccc(C(=O)N[C@@H](CCC(=O)O)C(=O)O)cc1 | 0.621%
COc1cc(NC(C)CCCN)c2ncccc2c1 (centres undefined) | 0.241%
C[C@@H]1CCC2[C@@H](C)[C@@H](O)O[C@@H]3O[C@@]4(C)CC[C@@H]1[C@@]23OO4 (some centres undefined) | -0.43%
CC(=O)Nc1nc(C)c(-c2ccc(Cl)c(S(=O)(=O)NCCO)c2)s1 | -1.46%
CSc1cccc(Nc2ncc3cc(-c4c(Cl)cccc4Cl)c(=O)n(C)c3n2)c1 | 3%
O=C(Nc1cn[nH]c1-c1nc2ccc(CN3CCOCC3)cc2[nH]1)NC1CC1 | 1.76%
CC1(C)N=C(N)N=C(N)N1c1ccc(Cl)cc1 | -0.199%
CCc1nc(N)nc(N)c1-c1ccc(Cl)cc1 | 0.0675%
CC[C@H]1CN2CCc3cc(OC)c(OC)cc3[C@H]2C[C@@H]1C[C@@H]1NCCc2cc(OC)c(OC)cc21 | -0.337%
CC(C=CC(=O)NO)=C[C@@H](C)C(=O)c1ccc(N(C)C)cc1 | -0.304%
COCCn1c2c([n+](Cc3cnccn3)c1C)C(=O)c1ccccc1C2=O | -1.3%
Cc1nc2cnc3ccc(C#Cc4cccnc4)cc3c2n1-c1ccc(C(C)(C)C#N)cc1 | 1.13%
COC1=C2C[C@@H](C)C[C@H](OC)[C@@H](O)[C@@H](C)C=C(C)[C@H](OC(N)=O)[C@@H](OC)C=CC=C(C)C(=O)NC(=CC1=O)C2=O | -2.24%
COc1ccc2nc3cc(Cl)ccc3c(Nc3cc(CN4CCCC4)c(O)c(CN4CCCC4)c3)c2n1 | -3.23%
C[C@H]1Cc2c([nH]c3cc(Cl)c(F)cc23)[C@@]2(N1)C(=O)Nc1ccc(Cl)cc12 | -0.548%
CN[C@@H]1C[C@H]2O[C@@](C)([C@H]1OC)n1c3ccccc3c3c4c(c5c6ccccc6n2c5c31)C(=O)N[C@H]4O | -0.206%
C[C@H](Cn1cnc2c(N)ncnc21)OCP(=O)(O)O | 92.2%

Structure (SMILES) | activity (normalised, proliferation)
Cn1cnc(=N)c2[nH]cnc21 | 1.41%
CO[C@H]1C=CC=C(C)C(=O)NC2=CC(=O)C(NCCN(C)C)=C(C[C@@H](C)C[C@H](OC)[C@@H](O)[C@@H](C)C=C(C)[C@@H]1OC(N)=O)C2=O | -0.262%
C#Cc1cccc(Nc2ncnc3cc(OC)c(OCCCCCCC(=O)NO)cc23)c1 | -0.996%
O=C1C(=O)c2ccccc2C(O)=C1C1CCC(c2ccc(Cl)cc2)CC1 (centres undefined) | 3.49%
CCN(CC)CCNC(=O)c1c(C)[nH]c(C=C2C(=O)Nc3ccc(F)cc32)c1C | 0.208% [at 100 µM]
COc1cc(NCc2ccc3nc(N)nc(N)c3c2C)cc(OC)c1OC | -2.34%
CC1(CN2CCC(n3c(=O)[nH]c4ccccc43)CC2)OCc2ccccc2-n2cccc21 (centres undefined) | 24.8%
O=C1NC(=O)C(=Cc2ccc3nccc(-c4ccncc4)c3c2)S1 | 0.554%
C=CCNC1=C2C[C@@H](C)C[C@H](OC)[C@@H](O)[C@@H](C)C=C(C)[C@H](OC(N)=O)[C@@H](OC)C=CC=C(C)C(=O)NC(=CC1=O)C2=O | -2.45%
CCCCCCOC(=O)C1(O)CC2OC1(C)n1c3ccccc3c3c4c(c5c6ccccc6n2c5c31)C(=O)NC4 (centres undefined) | 100% [at 1.88 µM]
Cc1cn[nH]c1 | 39.3%
CO[C@H]1O[C@@H]2O[C@@]3(C)CC[C@@H]4[C@@H](C)CC[C@@H]([C@H]1C)[C@@]24OO3 | -0.929%
Cc1cn(-c2cc(NC(=O)c3ccc(C)c(Nc4nccc(-c5cccnc5)n4)c3)cc(C(F)(F)F)c2)cn1 | 1.32%
C=CCn1c(=O)c2cnc(Nc3ccc(N4CCN(C)CC4)cc3)nc2n1-c1cccc(C(C)(C)O)n1 | -0.406%
CC(C)N=C(N)N=C(N)Nc1ccc(Cl)cc1 | -0.113%
CC[C@H]1OC(=O)[C@H](C)C(=O)[C@H](C)[C@@H](O[C@H]2O[C@H](C)C[C@H](N(C)C)[C@@H]2O)[C@](C)(OC)C[C@@H](C)C(=O)[C@H](C)[C@H]2N(CCCCn3cnc(-c4cccnc4)c3)C(=O)O[C@]12C | 5.95%
CCNC(=O)c1noc(-c2cc(C(C)C)c(O)cc2O)c1-c1ccc(CN2CCOCC2)cc1 | 117%

— PubChem BioAssay AID743366 (National Center for Advancing Translational Sciences (NCATS), 2014)
